Where “and” joins values, the source holds several entries; their conditions need not be identical. Equal values may be shown once. Inconclusive results are not listed. Where a structure was tested more than once in an assay, its records may differ in their call. Calls of active or inactive are those of the source. How the source made its calls, unless noted: active means hit-call score of the fitted dose curve at least 0.9, where 1 is the maximum; inactive means score below 0.9.
Read-out: Interleukin-8 (IL8), CXCL8 (gene 3576)
Test: BSK_3C_IL8: BioMAP Diversity Plus: 3C Assay for Interleukin-8 (IL8) Biomarker Activity (AID 2283020)
Conditions: primary human endothelial cells (HUVEC); actives raise or lower the signal
In short: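 Using DMSO-treated wells as the baseline, bidirectional curve fitting was applied to ELISA-measured IL-8 from human umbilical vein endothelial cultures sampled 24 h after compound addition.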
In the case of `CC/C(=C(\c1ccccc1)c1ccc(OCCN(C)C)cc1)c1ccccc1`, the AC50 is reported as 8.78 µM (active) and 8.48 µM (active). With `O=C(O)C(F)(F)C(F)(F)C(F)(F)C(F)(F)C(F)(F)C(F)(F)C(F)(F)C(F)F` the outcome was “inactive”. With `CC(C)(CO)CO` the outcome was “inactive”. With `CC(=O)c1ccc(C)cc1` the outcome was “inactive”. For `CCCCCCCC1CCCC1=O` (stereo not drawn), the AC50 was 25.2 µM (active). With `CC=CC(=O)C1=C(C)C=CCC1(C)C` the outcome was “inactive”. In the case of `CC(C)CCCC(C)(C)O`, the outcome is reported as “inactive”. With `C=C(C)C(=O)OCCC(F)(F)C(F)(F)C(F)(F)C(F)(F)C(F)(F)C(F)(F)C(F)(F)C(F)(F)F` the outcome was “inactive”.

Biological target: human Vitamin D Receptor (VDR), VDR (gene 7421) (UniProt P11473)
Sequence (P11473 whole entry, looked up): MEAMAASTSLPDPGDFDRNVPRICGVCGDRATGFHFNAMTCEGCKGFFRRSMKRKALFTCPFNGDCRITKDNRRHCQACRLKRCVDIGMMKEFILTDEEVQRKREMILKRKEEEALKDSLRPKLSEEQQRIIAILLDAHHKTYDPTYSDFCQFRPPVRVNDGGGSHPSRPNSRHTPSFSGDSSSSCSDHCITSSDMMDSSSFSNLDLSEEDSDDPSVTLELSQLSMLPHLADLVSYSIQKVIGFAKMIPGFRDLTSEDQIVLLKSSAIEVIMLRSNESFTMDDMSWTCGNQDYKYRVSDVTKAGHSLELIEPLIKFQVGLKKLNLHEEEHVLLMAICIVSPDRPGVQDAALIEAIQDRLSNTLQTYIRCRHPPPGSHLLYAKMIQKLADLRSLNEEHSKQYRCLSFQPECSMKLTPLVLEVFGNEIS
Test: ATG_VDR_TRANS: Attagene TRANS-FACTORIAL HepG2 Assay for human Vitamin D Receptor (VDR) (AID 2283022; active means hit-call score of the fitted dose curve at least 0.9, where 1 is the maximum)
Conditions: not given
In short: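 HepG2 cells were transiently transfected with GAL4-UAS reporter units and a chimeric VDR-Gal4 construct, then dosed for 24 hours. Reporter mRNA was quantified by RT-PCR, fluorescent labeling, HpaI digestion and capillary electrophoresis; gain of signal analysed vs DMSO.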
With `O=Cc1ccccc1O` the outcome was “inactive”. In the case of `CCCCCCCCOC(C)=O`, the outcome is reported as “inactive”. In the case of `CC(C)=CC(=O)O`, the outcome is reported as “inactive”. With `O=[N+]([O-])c1cc(N(CCO)CCO)ccc1NCCO` the outcome was “inactive”. With `NC(=O)c1cnccn1` the outcome was “inactive”. With `S=c1[nH][nH]c(=S)s1` the outcome was “inactive”. With `COC(=O)C(C)Oc1ccc(Oc2ncc(C(F)(F)F)cc2Cl)cc1` (stereo not drawn) the outcome was “inactive”. With `CC(=O)OC/C=C(C)/C=C/C=C(C)/C=C/C1=C(C)CCCC1(C)C` the outcome was “inactive”. In the case of `C=CC(C)CCCC(C)(C)O` (stereo not drawn), the outcome is reported as “inactive”. In the case of `CCC(CC)CO`, the outcome is reported as “inactive”. In the case of `CN1CCc2cccc3c2[C@H]1Cc1ccc(O)c(O)c1-3`, the outcome is reported as “inactive”. With `c1ccc(Cc2ccccc2)cc1` the outcome was “inactive”. For `CC(CCO)CC(C)(C)C` (stereo not drawn), the outcome was “inactive”. With `Cc1ccc(C(C)(C)O)cc1` the outcome was “inactive”. With `CCCCCCCCSCc1cc(C)c(O)c(CSCCCCCCCC)c1` the outcome was “inactive”. With `CC(=O)Oc1c(C)c(C)c2c(c1C)CC[C@@](C)(CCC[C@H](C)CCC[C@H](C)CCCC(C)C)O2` the outcome was “inactive”. With `CCCCCCOc1ccc(O)cc1` the outcome was “inactive”. With `CCCCOC(=O)C(C)OC(=O)CCC` (stereo not drawn) the outcome was “inactive”. In the case of `CN(C)CCC=C1c2ccccc2CCc2ccccc21`, the outcome is reported as “inactive”. For `CC(=N[Si](C)(C)C)O[Si](C)(C)C`, the outcome was “inactive”. With `CC(C)COC(=O)c1ccccc1O` the outcome was “inactive”. With `COc1ccc2[nH]cc(CCNC(C)=O)c2c1` the outcome was “inactive”. With `CCCCCCCOC(C)=O` the outcome was “inactive”. In the case of `CC1(C)CC(=O)CC(C)(C)N1`, the outcome is reported as “inactive”. In the case of `C=CC(O)CCCCC` (stereo not drawn), the outcome is reported as “inactive”. For `CCO[Si](CC)(OCC)OCC`, the outcome was “inactive”. With `C=COCC1CCC(COC=C)CC1` (stereo not drawn) the outcome was “inactive”. For `CCCCCCCCCO`, the outcome was “inactive”.

Read-out: not listed separately
Test: BSK_3C_SRB: Viability Assessment in the BioMAP Diversity Plus: 3C Assay (AID 2283023);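 further: cells read 24 h after compound dosing; fitted both ways against DMSO so a hit may be signal rise or drop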
Conditions: primary human endothelial cells (HUVEC)
In short: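 Human umbilical vein endothelial cells in the 3C system, treated 24 h. Total protein measured by 0.1% sulforhodamine B staining after 10% TCA fixation, read at 560 nm; bidirectional fit versus DMSO.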
With `CC/C(=C(\c1ccccc1)c1ccc(OCCN(C)C)cc1)c1ccccc1` the AC50 was 5.32 µM (active) and 6.55 µM (active). In the case of `O=C(O)C(F)(F)C(F)(F)C(F)(F)C(F)(F)C(F)(F)C(F)(F)C(F)(F)C(F)F`, the outcome is reported as “inactive”. In the case of `CC(C)(CO)CO`, the outcome is reported as “inactive”. In the case of `CC(=O)c1ccc(C)cc1`, the outcome is reported as “inactive”. With `CCCCCCCC1CCCC1=O` (stereo not drawn) the AC50 was 32.9 µM (active). In the case of `CC=CC(=O)C1=C(C)C=CCC1(C)C`, the outcome is reported as “inactive”. In the case of `CC(C)CCCC(C)(C)O`, the outcome is reported as “inactive”. For `C=C(C)C(=O)OCCC(F)(F)C(F)(F)C(F)(F)C(F)(F)C(F)(F)C(F)(F)C(F)(F)C(F)(F)F`, the outcome was “inactive”.

Read-out: Matrix Metallopeptidase 1 (MMP1), MMP1 (gene 4312)
Test: BSK_BE3C_MMP1: BioMAP Diversity Plus: BE3C Assay for Matrix Metallopeptidase 1 (MMP1) Biomarker Activity (AID 2283024)
Conditions: primary human bronchial epithelial cells; actives raise or lower the signal
In short: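 In this multiplexed primary-cell system, human bronchial epithelium received chemicals for 24 h before an ELISA for MMP1. Values reflect bidirectional fits normalised to the DMSO baseline.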
In the case of `CC/C(=C(\c1ccccc1)c1ccc(OCCN(C)C)cc1)c1ccccc1`, the AC50 is reported as 10.1 µM (active) and 12.3 µM (active). For `O=C(O)C(F)(F)C(F)(F)C(F)(F)C(F)(F)C(F)(F)C(F)(F)C(F)(F)C(F)F`, the AC50 was 11.5 µM (active) and 35.9 µM (active). With `CC(C)(CO)CO` the outcome was “inactive”. For `CC(=O)c1ccc(C)cc1`, the outcome was “inactive”. For `CCCCCCCC1CCCC1=O` (stereo not drawn), the AC50 was 32.8 µM (active). For `CC=CC(=O)C1=C(C)C=CCC1(C)C`, the outcome was “inactive”. In the case of `CC(C)CCCC(C)(C)O`, the outcome is reported as “inactive”. For `C=C(C)C(=O)OCCC(F)(F)C(F)(F)C(F)(F)C(F)(F)C(F)(F)C(F)(F)C(F)(F)C(F)(F)F`, the outcome was “inactive”.

Read-out: not listed separately
Test: BSK_3C_Vis: BioMAP Diversity Plus: 3C Assay for Morphology Visualization (AID 2283025);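 further: fitted both ways so gain or loss versus DMSO counts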;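 on AC50: light microscopy image of cell morphology used as background control; cells imaged 24 h after dosing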
Conditions: primary human endothelial cells (HUVEC)
In short: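 Light-microscopy morphology readout, 24 h exposure, human primary umbilical vein endothelium; analysed relative to DMSO with bidirectional fitting.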
With `CC/C(=C(\c1ccccc1)c1ccc(OCCN(C)C)cc1)c1ccccc1` the AC50 was 4.76 µM (active) and 5.36 µM (active). In the case of `CCCCCCCC1CCCC1=O` (stereo not drawn), the AC50 is reported as 37.8 µM (active). In the case of `CC=CC(=O)C1=C(C)C=CCC1(C)C`, the outcome is reported as “inactive”.

Read-out: Pselectin, SELP (gene 6403)
Test: BSK_4H_Pselectin: BioMAP Diversity Plus: 4H Assay for Pselectin Biomarker Activity (AID 2283026)
Conditions: primary human endothelial cells (HUVEC); actives raise or lower the signal
In short: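 Bidirectional fits against DMSO gave the endpoint. Cells: primary human umbilical vein endothelium, chemical-treated for 24 h before ELISA detection of P-selectin.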
For `CC/C(=C(\c1ccccc1)c1ccc(OCCN(C)C)cc1)c1ccccc1`, the AC50 was 7.7 µM (active) and 8.24 µM (active). In the case of `O=C(O)C(F)(F)C(F)(F)C(F)(F)C(F)(F)C(F)(F)C(F)(F)C(F)(F)C(F)F`, the AC50 is reported as 19.5 µM (active) and the outcome is reported as “inactive”. With `CC(C)(CO)CO` the AC50 was 5.64 µM (active) and the outcome was “inactive”. In the case of `CC(=O)c1ccc(C)cc1`, the outcome is reported as “inactive”. With `CCCCCCCC1CCCC1=O` (stereo not drawn) the AC50 was 32.8 µM (active). For `CC=CC(=O)C1=C(C)C=CCC1(C)C`, the outcome was “inactive”. For `CC(C)CCCC(C)(C)O`, the outcome was “inactive”. For `C=C(C)C(=O)OCCC(F)(F)C(F)(F)C(F)(F)C(F)(F)C(F)(F)C(F)(F)C(F)(F)C(F)(F)F`, the outcome was “inactive”.

Read-out: not listed separately
Test: BSK_4H_SRB: Viability Assessment in the BioMAP Diversity Plus: 4H Assay (AID 2283027);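 further: cells exposed to compound for 24 h before staining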;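 on AC50: curves fitted both ways versus DMSO so AC50 may be loss or gain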
Conditions: primary human endothelial cells (HUVEC)
In short: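 HUVEC, 24 h post-dose; 10% TCA fix, 0.1% SRB stain, A560 nm. Total protein = overt cytotoxicity, parallel to biomarker read. Bidirectional fit vs DMSO baseline.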
For `CC/C(=C(\c1ccccc1)c1ccc(OCCN(C)C)cc1)c1ccccc1`, the AC50 was 6.19 µM (active) and 8.06 µM (active). For `O=C(O)C(F)(F)C(F)(F)C(F)(F)C(F)(F)C(F)(F)C(F)(F)C(F)(F)C(F)F`, the outcome was “inactive”. For `CC(C)(CO)CO`, the outcome was “inactive”. In the case of `CC(=O)c1ccc(C)cc1`, the outcome is reported as “inactive”. With `CCCCCCCC1CCCC1=O` (stereo not drawn) the outcome was “inactive”. With `CC=CC(=O)C1=C(C)C=CCC1(C)C` the outcome was “inactive”. With `CC(C)CCCC(C)(C)O` the outcome was “inactive”. In the case of `C=C(C)C(=O)OCCC(F)(F)C(F)(F)C(F)(F)C(F)(F)C(F)(F)C(F)(F)C(F)(F)C(F)(F)F`, the outcome is reported as “inactive”.

Reference: PubChem BioAssay (EPA / NIEHS)
